Bioassay records: PubChem BioAssay, Johns Hopkins Ion Channel Center
Rows were chosen to be rich in hits. Some 1.6% of all compounds tested hit in one or more screens of this group.
KCNQ2 block – rat KCNQ2 potassium channel inhibitors, primary screen, cell-based, CHO-K1, FluxOR thallium flux, B-score. 20 min; hits give low values. B-score at 10 µM. Potassium voltage-gated channel subfamily KQT member 2 (Rattus norvegicus), O88943. actives 1.1% (n = 310,000);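 active = fluorescence ratio B-score at most minus 3 library SDs, with starting brightness B-score within 2 library SDs, cut at about -5.5 in these data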
Target sequence (O88943 whole entry, looked up): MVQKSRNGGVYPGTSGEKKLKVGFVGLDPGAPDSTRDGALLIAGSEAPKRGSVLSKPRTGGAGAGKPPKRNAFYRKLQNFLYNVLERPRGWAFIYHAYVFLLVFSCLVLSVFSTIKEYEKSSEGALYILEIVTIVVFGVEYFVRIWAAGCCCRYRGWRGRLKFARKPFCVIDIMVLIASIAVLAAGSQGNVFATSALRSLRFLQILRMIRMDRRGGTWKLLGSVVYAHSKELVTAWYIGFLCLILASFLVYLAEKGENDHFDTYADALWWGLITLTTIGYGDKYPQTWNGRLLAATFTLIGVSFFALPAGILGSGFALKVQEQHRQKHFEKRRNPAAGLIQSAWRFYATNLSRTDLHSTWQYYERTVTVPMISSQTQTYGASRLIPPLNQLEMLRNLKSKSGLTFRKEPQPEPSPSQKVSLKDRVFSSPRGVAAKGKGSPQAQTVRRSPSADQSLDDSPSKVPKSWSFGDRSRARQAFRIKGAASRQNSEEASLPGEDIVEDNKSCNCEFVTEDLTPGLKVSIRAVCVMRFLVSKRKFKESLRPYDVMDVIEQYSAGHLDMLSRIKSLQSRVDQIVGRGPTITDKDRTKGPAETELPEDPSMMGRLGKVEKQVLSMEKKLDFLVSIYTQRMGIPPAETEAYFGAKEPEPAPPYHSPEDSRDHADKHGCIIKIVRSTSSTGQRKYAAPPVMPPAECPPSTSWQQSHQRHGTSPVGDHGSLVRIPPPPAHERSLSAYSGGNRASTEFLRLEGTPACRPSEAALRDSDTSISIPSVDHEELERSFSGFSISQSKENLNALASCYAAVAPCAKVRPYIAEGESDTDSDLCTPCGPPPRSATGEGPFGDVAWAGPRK
KCNQ2 pot – potentiators of rat KCNQ2 potassium channel; Potassium voltage-gated channel subfamily KQT member 2 (Rattus norvegicus), O88943; CHO-K1 KCNQ2, FluxOR thallium flux fluorescence; hits give high values; B-score at 10 µM; actives 0.54% (n = 310,000); AID 2239, 2010;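 active = fluorescence ratio B-score at least 3 SD of library B-scores, with initial fluorescence B-score within 3 of them, cut at about 5.3 in these data; same plate scores as AID 2156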;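 note: B-score of peak minus minimum over baseline fluorescence ratio after K+ and Tl+ stimulus; positive B-score means potentiation of KCNQ2 with more thallium influx and brighter signal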
Kir21 confirm – mouse Kir2.1 channel blockers, retest, confirmation, cell-based, FluxOR thallium flux, duplicate. shares compounds with KCNQ2 pot. Kir2.1-expressing cells, FluxOR thallium flux fluorescence; hits give low values. Tl flux remaining, % of negative control (hits give low values), % at 10 µM. actives 41% (n = 2,300). AID 2032, 2009;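 active = Primary-screen hit whose thallium flux fell at least 3 control SD below untreated wells in both duplicates, with normal baseline fluorescence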;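 note: 0% = blank wells without stimulus and 100% = stimulated no-compound controls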
HEK293 ctr – parental HEK293 activity in Kir2.1 inhibitor counter-screen; shares compounds with KCNQ2 pot; parental HEK293 cells, FluxOR thallium flux fluorescence; 0% = unstimulated blank wells; FluxOR signal as % of negative control (100 = no effect), % at 10 µM; actives 19% (n = 2,300); AID 2105;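 active = dye signal at least 3 control SD above or below untreated wells in both duplicates, raw fluorescence within 3, either direction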;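 note: percent is based on the flux ratio of peak minus minimum fluorescence over baseline F0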
CHO-K1 Tl ctr – nonspecific thallium flux increase in parental CHO-K1, confirmation, counter-screen for KCNQ2 potentiator project, cell-based, FluxOR thallium flux, duplicate; activity increase over 3SD of controls, % at 10 µM; AID 2282, 2010; shares compounds with KCNQ2 pot; actives 43% (n = 1,200); parental CHO-K1 cells, FluxOR thallium flux fluorescence; zero = vehicle mean+3SD, 100% = vehicle-minus-blank window;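 active = signal rise of at least 3 SD above the untreated control mean, in both duplicate wells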;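 note: counter screen of KCNQ2 potentiator hits so any rise reflects channel-independent effects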
KCNQ1 sel pot – human KCNQ1 channel potentiation off-target, confirmation, selectivity assay for KCNQ2 potentiator project, cell-based, CHO, FluxOR thallium flux; activation over 3SD threshold, % at 10 µM; AID 2283, 2010; shares compounds with KCNQ2 pot; CHO KCNQ1 stable, FluxOR thallium flux fluorescence; beyond 3SD, as % of vehicle-control signal; actives 28% (n = 1,200);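 active = fluorescence ratio rise of at least 3 SD of vehicle wells above their mean, in both replicate wells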;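 note: 0% = vehicle mean plus 3 SD and 100% = vehicle minus unstimulated blank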
KCNQ2 pot confirm – rat KCNQ2 channel potentiators, confirmation, cell-based, CHO, FluxOR thallium flux, duplicate. AID 2287, 2010. shares compounds with KCNQ2 pot. CHO-KCNQ2 cells, FluxOR thallium flux fluorescence. potentiation, less the hit threshold, % at 10 µM. actives 68% (n = 1,200);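 active = fluorescence ratio rising 3 SD or more over the vehicle control mean in both replicates, plus primary screen hit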;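 note: peak minus minimum thallium fluorescence divided by baseline after K/Tl stimulus; 0% = vehicle mean plus 3 SD and 100% = vehicle minus unstimulated blank difference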
Kir21 spec – mouse Kir2.1 channel activation off-target, confirmation, selectivity assay for KCNQ2 potentiator project, cell-based, HEK293, FluxOR thallium flux; actives 2% (n = 1,200); AID 2345, 2010; HEK293 Kir2.1, FluxOR thallium flux fluorescence; activity over 3SD threshold, % at 10 µM; shares compounds with KCNQ2 pot;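 active = fluorescence ratio rise of at least 3 SD above the vehicle-control mean, seen in both replicates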;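 note: 0% = vehicle mean plus 3 SD and 100% = vehicle minus no-stimulus blank window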
KCNQ2 W236L pot – potentiators of retigabine-insensitive KCNQ2 W236L, mechanism study for KCNQ2 potentiator project, cell-based, rat KCNQ2 W236L, CHO, automated patch clamp; shares compounds with KCNQ2 pot; automated patch clamp current; current increase over 3SD of negative controls (%), hits give high values, % at 25 µM; actives 10% (n = 940); AID 2558, 2010;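 active = current increase at least 3 SD of the untreated controls above them in both duplicate recordings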
* = called active by the depositor; i = inactive; nt = no result shown.

SMILES | KCNQ2 block | KCNQ2 pot | Kir21 confirm | HEK293 ctr | others
Cc1nn2c(NCCN(C)C)c3c(nc2c1-c1ccccc1)CCCC3 | i | 6.1* | nt | nt | CHO-K1 Tl ctr=-24;KCNQ1 sel pot=-13;KCNQ2 pot confirm=-33;Kir21 spec=-64
CCS(=O)(=O)Nc1ccc(C2=NN(S(=O)(=O)CC)C(c3cccs3)C2)cc1 (configuration not stated) | i | 0.66 | nt | nt
C=CCn1c(SCC(=O)Nc2ccccc2C)nc(O)cc1=O | i | 0.14 | nt | nt
Cc1ccc(C2CC2C(=O)NNC(=S)Nc2cccc(Cl)c2)cc1 (configuration not stated) | i | 18* | i | i | CHO-K1 Tl ctr=-2;KCNQ1 sel pot=-5;KCNQ2 pot confirm=84*;Kir21 spec=-36;KCNQ2 W236L pot=i
COc1cccc(CNc2cccc3cccnc23)c1O | i | nt | nt | nt
COc1ccc(NC(=O)CSCC(=O)Nc2cc(Cl)ccc2N2CCOCC2)cc1 | i | 4.7 | nt | nt
COc1ccc(C(=O)NCc2nnc(SCC(=O)N3CCC(C)CC3)o2)cc1 | i | 0.48 | nt | nt
CC(C)c1ccc(-n2c(-c3ccccc3)c[n+]3c2CCc2ccccc2-3)cc1 | -7.4* | -7.4 | 20%* | i
CN(C(=O)COC(=O)CNC(=O)c1ccc(C(C)(C)C)cc1)c1c(N)n(Cc2ccccc2)c(=O)[nH]c1=O | i | 0.23 | nt | nt
CCn1c(=O)c([N+](=O)[O-])c(NCCN(C)C)c2ccccc21 | i | nt | nt | nt
COc1ccc(/C=N/Nc2cc(C)nc3ccccc23)cc1 | i | nt | 35%* | i
Cc1ccc(C(=O)NCCN2C3=NC[C@@H](Cc4ccccc4)N3C[C@H]2Cc2ccc(O)cc2)cc1Br | i | nt | 54%* | i
CC1=Nc2ccc(Br)cc2C(c2ccccc2)N1CC(=O)NN (configuration not stated) | i | 1.6 | nt | nt
COc1cc(NC(=O)CSc2ncnc3sc4c(c23)CCC(C)C4)c(C(=O)O)cc1OC (configuration not stated) | i | 19* | i | 417%* | CHO-K1 Tl ctr=-7;KCNQ1 sel pot=36*;KCNQ2 pot confirm=94*;Kir21 spec=-5;KCNQ2 W236L pot=i
CCN(Cc1ccccc1)C(=O)c1ccc(C(=O)N(CC)Cc2ccccc2)cc1 | i | nt | nt | nt
CC(C)c1ccc(OCc2nnc(SCC(=O)N3CCCCC3)o2)cc1 | i | 2.8 | nt | nt
CC1CCCC(C)N1C(=O)COC(=O)C1CCN(S(=O)(=O)c2c(Cl)cccc2Cl)CC1 (configuration not stated) | i | nt | nt | nt
O=C(NC(=S)Nc1ccccc1Br)c1ccco1 | i | 9.5* | i | 181%* | CHO-K1 Tl ctr=4.9*;KCNQ1 sel pot=91*;KCNQ2 pot confirm=19*;Kir21 spec=-20;KCNQ2 W236L pot=i
COc1ccc(-c2cc(=O)oc3cc(OCC(=O)NCC(O)c4ccccc4)ccc23)cc1 (configuration not stated) | i | nt | nt | nt
Nc1nnn(CC(=O)N/N=C/c2ccc(Cl)cc2Cl)n1 | i | nt | nt | nt
CCCN(CC(=O)Nc1ccccc1C)C(=O)Cc1coc2cc(C)ccc12 | i | nt | nt | nt
